# Results: PubChem BioAssay (NCATS)
# Inconclusive results are not listed. A call without a number means that no potency is given here. The source made the active and inactive calls. Calls follow the shape of the dose curve; as a rule, active = well fitted cell-killing curve with a large enough effect; inconclusive = small, poorly fitted or top-dose-only effect, or effect the other way; inactive = flat fitted curve, though single readings scatter.
# Tested on: Tov112D
# Test: Primary qHTS to identify gynecologic anti-cancer compounds using libraries of approved drugs and bioactive compounds (AID 1345084); also: nearly all actives have a fitted effect of over 55% in size
# Conditions: Gynecologic cancer cell panel viability, ATPlite luminescence, 48 h; series mostly up to 57.5 µM
# Outline: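 48 h compound exposure at 37 C, 5% CO2; five-point qHTS. ATPlite luminescence readout of cell ATP.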
# Potency is read from the fitted curve at half-maximal effect.
row,Compound,Potency
1,COc1cc2c(c(OC)c1CC=C(C)C)C[C@H](c1ccc(O)c(CC=C(C)C)c1O)CO2,inactive
2,OC(CC1c2ccccc2-c2cncn21)C1CCCCC1 (centres undefined),inactive
3,Cc1cccc(N2CCN(C(=O)c3cc(S(=O)(=O)N(C)C)ccc3N3CCCC3)CC2)c1C,inactive
4,CC(O)C(C)n1ncn(-c2ccc(N3CCN(c4ccc(OCC5COC(Cn6cncn6)(c6ccc(Cl)cc6Cl)O5)cc4)CC3)cc2)c1=O (centres undefined),inactive
5,COCCCNC(=O)c1ccc(Cn2c(=O)c3ccccc3n(Cc3ccc(C(C)C)cc3)c2=O)cc1,inactive
6,C=C1C(=O)O[C@@H]2/C=C(\CO)CC/C=C(\CO)[C@H](OC(C)=O)C(OC(=O)C(C)CC)C12 (some centres undefined),inactive
7,Cc1cc2sc(NC(=O)Cc3ccccc3)nc2cc1Cl,inactive
8,COc1ccc2c(NC(=O)Nc3cccc(C(F)(F)F)n3)ccnc2c1,inactive
9,COc1cc(C(C)C)c(Oc2cnc(N)nc2N)cc1I,inactive
10,Cc1ccnc(NC(=O)C(C)c2cccc(C(=O)c3ccccc3)c2)c1 (centres undefined),inactive
11,CCC(=O)N1CCOc2c(cc(-c3ccc(OC)c(OC)c3)cc2OC[C@H]2CCCN(C)C2)C1,inactive
12,CNCc1cc(-c2ccccc2F)n(S(=O)(=O)c2cccnc2)c1,inactive
13,CC(C)(CO)c1cc2cc(NC(=O)C3(c4ccc5c(c4)OC(F)(F)O5)CC3)c(F)cc2n1CC(O)CO (centres undefined),inactive
14,C=C(CCC1C(C)(O)CCC2C(C)(C)C(O)CCC12C)C(O)CO (centres undefined),inactive
15,CC1=C2C[C@@]3(C)C(CCC[C@@H]3C)C(O)C2OC1=O (some centres undefined),inactive
16,C[C@@H](NC(=O)C(=O)c1c[nH]c2ccc([N+](=O)[O-])cc12)c1ccccc1,inactive
17,COc1cc2ncnc(Nc3ccc(F)c(Cl)c3)c2cc1O,inactive
18,CCC(C)c1ccc(NC(=O)Cn2cnc3c2c(=O)n(C)c(=O)n3C)cc1 (centres undefined),inactive
19,COc1cc(OC)c(NC(=O)c2ccc(Cc3cc4c(cc3C)C(C)(C)CCC4(C)C)o2)c(OC)c1,inactive
20,Cc1cc(C)nc(SCC(=O)Nc2ncc(Cc3cccc4ccccc34)s2)n1,inactive

row,Compound,Potency
1,C=C(C)C1=C[C@@]2(C)C(=CC1=O)CC[C@@H](O)[C@@H]2C,inactive
2,CCCSc1nc(N[C@@H]2C[C@H]2c2ccc(F)c(F)c2)c2nnn([C@@H]3C[C@H](OCCO)[C@@H](O)[C@H]3O)c2n1,inactive
3,Fc1ccc(-c2nc(-c3ccccc3F)[nH]c2-c2ccncc2)cc1,inactive
4,CC1(CO)CC(O)[C@]2(C(=O)O)CCC34CC3(C=CC3[C@]5(C)C(CC[C@]34C)C(C)(CO)[C@@H](O)[C@H](O)[C@@H]5O)C2C1 (some centres undefined),inactive
5,C=CCCN1CCC2(CC1)CN(C(=O)c1c(F)cccc1F)c1ccc(Cl)cc12,inactive
6,O=c1cc(N2CCN(c3cccc(C(F)(F)F)c3)CC2)[nH]c(=O)n1C1CCCCC1,inactive
7,COc1ccc(OC)c(-c2ccc(NC(=O)c3ccncc3F)cc2)c1,inactive
8,CCOc1ccc(-n2c([C@@H](C)N(Cc3cccnc3)C(=O)Cc3ccc(OC(F)(F)F)cc3)nc3ncccc3c2=O)cc1,inactive
9,CC1(C)CCCC2(C)C1C(=O)C=C(C(=O)O)C2(O)C(=O)O (centres undefined),inactive
10,CC(C)=CCC[C@](C)(O[C@@H]1O[C@H](CO[C@@H]2OC[C@@H](O)[C@H](O)[C@H]2O)[C@@H](O)[C@H](O)[C@H]1O)[C@H]1CC[C@]2(C)[C@@H]1[C@H](O)C[C@@H]1[C@@]3(C)CC[C@H](O[C@@H]4O[C@H](CO)[C@@H](O)[C@H](O)[C@H]4O)C(C)(C)[C@@H]3CC[C@]12C,inactive
11,C/C=C(/C=C(C)/C=C/C=C/C=C(\C)C(=O)C12OC1C(O)(CCO)NC2=O)C(=O)OC (centres undefined),inactive
12,CC(C)c1cc(-c2ccc(F)c3ccccc23)nc(N)n1,inactive
13,c1cc(NC2CCNCC2)nc(-c2cnc3ccccn23)c1,20 µM (active)
14,CC(=O)O[C@@H]1CC[C@@]2(C)C(CC[C@]3(C)C2[C@H](O)C=C2[C@H]4[C@@H](C)[C@H](C)CC[C@]4(C)CC[C@]23C)[C@@]1(C)C(=O)O (some centres undefined),inactive
15,CCN(CCNC(=O)Nc1ccccc1Br)c1cccc(C)c1,inactive
16,Cc1cc2c(c(=O)o1)C=C1CC[C@H]([C@H](C)Cn3cnc(=N)c4[nH]cnc43)C[C@@H]1O2,inactive
17,CC(=O)OC/C(=C/C(=O)O)CC[C@@H]1C(C=O)=CC[C@@H]2C(C)(C)CCC[C@@]12C,inactive
18,CC(C)(C)c1ccc(NC(=O)N2CCN(c3ncccc3Cl)CC2)cc1,inactive
19,C=C1CCC2C(C)(C(=O)O)CCCC2(C)C1CCC1=CCOC1=O (centres undefined),inactive
